For 15 molecules, growth results are on record in PubChem BioAssay (NCI).

About 83,000 compounds went through this panel and 20% of them were active in at least one assay; those are over-represented in the sample as a whole.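 Negative percent growth values reflect cell death: -40 means 40% of the cells present at the start died, and -100 means all died.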 Values without a mark were called inactive. Calls of active or inactive are those of the source. Rule for the calls: active = growth percent below 10; inactive = the rest.

Test systems include NCI-H23 lung; NCI-H226 lung; NCI-H322M lung; NCI-H460 lung; HOP-92 NSCLC; NCI-H522 lung; A549/ATCC NSCLC; 786-0 renal; COLO 205 colon; HOP-62 NSCLC.
Test in all cases: NCI-60 one-dose screen, 48 h (100 = growth as untreated, 0 = no growth, -100 = all killed)
What all share (conditions): 10 µM unless noted

With `COc1ccc(NC(=O)Nc2ccc(OCCCCCC(=O)NO)cc2)cc1`, the growth in the assay with NCI-H23 lung was 98%; with NCI-H226 lung, 100%; in the assay with NCI-H322M lung it was 94.7%; in the assay with NCI-H460 lung, 96.3%; in the assay with HOP-92 NSCLC, 94%; with NCI-H522 lung, 68.1%. Besides, the growth was 90.3% in the assay with A549/ATCC NSCLC, 97.1% with 786-0 renal and 110% with COLO 205 colon.

With `O=C(NNc1cnccn1)c1nc2cc(F)ccc2n2cccc12`, the growth in the assay on NCI-H23 lung was 25.4%; with NCI-H226 lung it was 14.1%; in the assay on NCI-H322M lung it was 18%; with NCI-H460 lung, 2.78% (active); with HOP-92 NSCLC it was 34.9%; in the assay on NCI-H522 lung it was -2.38% (active). Besides, the growth with A549/ATCC NSCLC is 11.1%; in the assay on 786-0 renal, 28.6%; in the assay with COLO 205 colon it was 7.25% (active).

For the molecule `CCOc1c(OC)cc2c(c1O)C(=O)N[C@@H]1[C@@H](O)[C@@H](O)[C@H](O)C[C@@H]21`, the growth was 107% with NCI-H23 lung; 99.8% in the assay with NCI-H226 lung; 103% in the assay on NCI-H322M lung; 112% in the assay with NCI-H460 lung; 85.2% in the assay on HOP-92 NSCLC; 92.3% in the assay on NCI-H522 lung. In addition, the growth was 102% in the assay on 786-0 renal and 115% in the assay on COLO 205 colon.

As for `COc1ccc(C(O)c2cc3c(N)c(C(=O)Nc4cccc(Cl)c4C)sc3nc2C)cc1` (configuration not stated), the growth with NCI-H23 lung was 25.5%; in the assay on NCI-H226 lung, 54.5%; in the assay on NCI-H322M lung it was 39.4%; in the assay on HOP-62 NSCLC, 16.2%; in the assay with NCI-H460 lung it was -6.01% (active); in the assay with NCI-H522 lung, -34.9% (active). Also, the growth in the assay on A549/ATCC NSCLC is 10.5%; in the assay on 786-0 renal, 22.2%; in the assay with COLO 205 colon, -23% (active).

Consider `C=C(C)[C@@H]1CC[C@]2(C(=O)N3CCN(C)CC3)CC[C@]3(C)[C@H](CC[C@@H]4[C@@]5(C)CC[C@H](OC(=O)c6ccccc6C(=O)O)C(C)(C)[C@@H]5CC[C@]43C)[C@@H]12`, for which the growth with NCI-H23 lung is 99.9%; in the assay on NCI-H226 lung, 99.4%; in the assay with NCI-H322M lung, 101%; with NCI-H460 lung, 103%; in the assay on HOP-92 NSCLC it was 102%; with NCI-H522 lung it was 84.2%. Besides, the figures for the growth in the assay on A549/ATCC NSCLC, in the assay with 786-0 renal and in the assay with COLO 205 colon were 104%, 101% and 111%, respectively.

For the molecule `Cc1cc(Nc2ccc(C(=O)N3CCCC3)cc2)nc(NCCCNc2ccnc3cc(Cl)ccc23)n1`, the growth in the assay with NCI-H23 lung is 87.8%; in the assay on NCI-H226 lung, 105%; in the assay with NCI-H322M lung, 85.8%; with HOP-62 NSCLC, 81.2%; with NCI-H460 lung, 59.4%; with NCI-H522 lung, 65.6%. The values for the growth with A549/ATCC NSCLC, in the assay with 786-0 renal and in the assay with COLO 205 colon were 104%, 87.9% and 76.5%, respectively.

Turning to `O=c1nc(-c2ccccc2)c2cc(-c3ccc(C(F)(F)F)nc3)ccc2[nH]1`, the growth is 89.5% in the assay with NCI-H23 lung; 100% in the assay with NCI-H226 lung; 92.9% with NCI-H322M lung; 106% in the assay with NCI-H460 lung; 105% with HOP-92 NSCLC; 85.3% in the assay with NCI-H522 lung. Also, the growth in the assay on A549/ATCC NSCLC is 111%; in the assay on 786-0 renal, 100%; in the assay with COLO 205 colon, 105%.

As to `O=c1c2ccccc2c(=O)c2c1sc1c(=O)c3ccc(O)cc3c(=O)c12`, the growth was -38.8% (active) with NCI-H23 lung; -91.3% (active) in the assay with NCI-H226 lung; -95.9% (active) in the assay with NCI-H322M lung; -73.1% (active) in the assay on NCI-H460 lung; -24.9% (active) with HOP-92 NSCLC; -64.5% (active) in the assay with NCI-H522 lung. Besides, the growth with A549/ATCC NSCLC was -55.1% (active); in the assay on 786-0 renal it was -52.7% (active); with COLO 205 colon, -82.5% (active).

For the molecule `CNC1=C([N+](=O)[O-])C(c2ccc(OC)cc2)C(C#N)=C(c2cccs2)O1` (configuration not stated), the growth in the assay with NCI-H23 lung is 103%; in the assay with NCI-H226 lung, 99.8%; with NCI-H322M lung it was 103%; in the assay on HOP-62 NSCLC, 99.6%; with NCI-H460 lung, 109%; with NCI-H522 lung, 102%. Moreover, the growth with A549/ATCC NSCLC is 102%; in the assay on 786-0 renal, 110%; in the assay with COLO 205 colon, 111%.

Take `COc1cc(/C=C/C(=O)c2ccc(-n3cc(CN4CCN(c5cc6c(cc5F)c(=O)c(C(=O)O)cn6C5CC5)CC4)nn3)cc2)ccc1O`: the growth with NCI-H23 lung is 91.4%; with NCI-H226 lung it was 82.1%; with NCI-H322M lung, 80.2%; in the assay on HOP-62 NSCLC, 67.7%; in the assay with NCI-H460 lung, 66.7%; in the assay with NCI-H522 lung, 83.9%. Also, the growth was 71.6% in the assay on A549/ATCC NSCLC, 53.9% with 786-0 renal and 106% with COLO 205 colon.

As to `CCSc1oc(C)nc1[P+](c1ccccc1)(c1ccccc1)c1ccccc1`, the growth in the assay with NCI-H23 lung was 20.6%; in the assay on NCI-H226 lung, 57.9%; in the assay on NCI-H322M lung, 77%; in the assay with NCI-H460 lung, 16.8%; with HOP-92 NSCLC, 25.3%; in the assay with NCI-H522 lung, 24.8%. Moreover, the growth is 56.6% in the assay with 786-0 renal and -7.48% (active) in the assay with COLO 205 colon.

Regarding `O=C(Cc1ccc(/C=C/C(=O)c2ncc[nH]2)cc1)Nc1cc(C(F)(F)F)cc(C(F)(F)F)c1`, the growth with NCI-H23 lung was 93.9%; in the assay with NCI-H226 lung, 103%; with NCI-H322M lung, 96.4%; with NCI-H460 lung, 93.7%; in the assay with HOP-92 NSCLC, 116%; with NCI-H522 lung it was 96.6%. The results for the growth in the assay with A549/ATCC NSCLC, with 786-0 renal and in the assay with COLO 205 colon were 81.1%, 52.2% and 102%, respectively.

On to `CCN(CC)CCN1C(=O)c2c(c(C)c3c(oc4ccc(O)cc43)c2C)C1=O`, for which the growth in the assay with NCI-H23 lung was 47.3%; in the assay with NCI-H226 lung, 70%; with NCI-H322M lung it was 33.2%; with HOP-62 NSCLC, 80.7%; with NCI-H460 lung it was -45.6% (active); in the assay on NCI-H522 lung, 68.2%. In addition, the growth with A549/ATCC NSCLC is 20.6%; with 786-0 renal, -36.2% (active); in the assay with COLO 205 colon, 83.2%.

Consider `O=C(Nc1ncccc1OCc1ccccc1)NC1CCCCCC1`, for which the growth with NCI-H23 lung was 89.8%; in the assay on NCI-H226 lung, 73.8%; with NCI-H322M lung it was 88.2%; in the assay with HOP-62 NSCLC it was 102%; in the assay on NCI-H460 lung, 93.5%; with NCI-H522 lung it was 72.6%. For the same molecule, the growth was 89.6% in the assay with 786-0 renal and 103% in the assay on COLO 205 colon.

Regarding `O=C(O)c1cn(C2CC2)c2cc(N3CCN(C(=O)Nc4nc(-c5ccc(Br)cc5)cs4)CC3)c(F)cc2c1=O`, the growth in the assay with NCI-H23 lung was 12.4%; in the assay on NCI-H226 lung, 18.9%; with NCI-H322M lung, 6.95% (active); with NCI-H460 lung, 10.4%; in the assay on HOP-92 NSCLC, -8.59% (active); in the assay with NCI-H522 lung, 5.78% (active). Also, the values for the growth in the assay on A549/ATCC NSCLC, with 786-0 renal and with COLO 205 colon were 14.3%, 27.3% and 24.2%, respectively.
